Several values for one entry are separate records, joined by “and”; a condition that tells them apart may be missing. Equal values may be shown once.

Results on 39 compounds are retold here after the supplement of paper PMC7156485.
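Note: TDF is a line of transformed human dermal fibroblasts of mesenchymal origin.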

For this test, the system named is TDF. Description: H1.0 immunofluorescence intensity relative to DMSO (% of DMSO); higher = stronger H1.0 induction, active = 120 or more. The conditions noted are these: concentration: 10 µM; 24 h. Summed up: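 In 384-well plates holding 800 HCC1569 or TDF cells per well in RPMI with 10% FBS, compounds were tested at 10 µM for 24 h at 37 °C in triplicate. Fixation used 3.7% formaldehyde. Staining used a rabbit anti-H1.0 antibody with an AlexaFluor 647 secondary, plus DAPI. Each value, H1.0 nuclear intensity or cell number, is a median of replicates shown as percent of the plate control, and HCC1569 values were smoothed for positional effects.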
Turning to `CON=C(C(=O)NC1C(=O)N2C(C(=O)[O-])=C(CSc3nc(=O)c([O-])nn3C)CSC12)c1csc(N)n1.[Na+].[Na+]` (centres undefined) [Ceftriaxone sodium], the H1.0 immunofluorescence intensity is 99.3 (inactive). As to `C1COC(NC(C2CC2)C2CC2)=N1` [Rilmenidine hemifumarate], the H1.0 immunofluorescence intensity was 89.5 (inactive). The same measure for `CCN(Cc1ccncc1)C(=O)C(CO)c1ccccc1` (centres undefined) [Tropicamide]: 98.4 (inactive); for `Cn1c(=O)c(-c2c(Cl)cccc2Cl)cc2cnc(Nc3ccc(N4CCOCC4)cc3)nc21`: 154 (active). The same measure for `CCN1CCN(C(=O)NC(C(=O)NC2C(=O)N3C2SC(C)(C)C3C(=O)O)c2ccccc2)C(=O)C1=O` (centres undefined) [Piperacillin]: 95.4 (inactive); for `O=C(NCCNCC(O)COc1ccc(O)cc1)N1CCOCC1.O=C(O)C=CC(=O)O` (centres undefined) [Xamoterol hemifumarate]: 88.7 (inactive).

Regarding `C[C@H](N[C@@H](CCc1ccccc1)C(=O)O)C(=O)N1CCC[C@H]1C(=O)O.O.O`, the H1.0 immunofluorescence intensity is 101 (inactive).

On to `CN(C)CCn1cc(S(=O)(=O)c2cccc(F)c2)c2cccnc21`, for which the H1.0 immunofluorescence intensity is 127 (active). Take `Cc1cccc(-c2[nH]c(C(C)(C)C)nc2-c2ccc3c(c2)OCO3)n1.Cl` [TGF-b RI Inhibitor III]: the H1.0 immunofluorescence intensity is 97.7 (inactive). The same measure for `CCC(CO)Nc1nc(NCc2ccccc2)c2ncn(C(C)C)c2n1` (centres undefined) [Roscovitine]: 93.9 (inactive); for `COC1CC(OC2C(C)C(=O)OC(C)C(C)C(OC(C)=O)C(C)C(=O)C3(CO3)CC(C)C(OC3OC(C)CC(N(C)C)C3OC(C)=O)C2C)OC(C)C1OC(C)=O` (centres undefined) [Troleandomycin]: 97.2 (inactive). For `O=C(O)c1cn(C2CC2)c2cc(N3CCNCC3)c(F)cc2c1=O` [Ciprofloxacin] the value was 91.7 (inactive); for `COc1ccc2c3c1OC1CC(O)C=CC31CCN(C)C2` (centres undefined) [Galanthamine], 94 (inactive). For `CCCOc1ccccc1-c1nc2[nH][nH]nc-2c(=O)n1` [Zaprinast] the value was 99.1 (inactive); for `COc1cc2c(CCNC(C)=O)c[nH]c2cc1O` [6-Hydroxymelatonin], 91.4 (inactive); for `Cn1c(=O)c2[nH]cnc2n(C)c1=O` [Theophylline], 97 (inactive). In the case of `CCN(CC)CCCCN1c2ccccc2Oc2ccc(Cl)cc21.Cl` [Akt Inhibitor X], the H1.0 immunofluorescence intensity is 108 (inactive).

For the compound `NCCCC(=O)O`, the H1.0 immunofluorescence intensity was 108 (inactive). The same measure for `CCCCCCCCC=CCCCCCCCCC(=O)O` [10(E)-Nonadecenoic acid]: 97.4 (inactive); for `CC(=O)SC1CC2=CC(=O)CCC2(C)C2CCC3(C)C(CCC34CCC(=O)O4)C12` (centres undefined) [Spironolactone]: 92.2 (inactive); for `COc1ccccc1Oc1c(NS(=O)(=O)c2ccc(C(C)(C)C)cc2)nc(-c2ncccn2)nc1OCCO` [Bosentan]: 98.9 (inactive). For `O=C(O)c1ccc(-c2c[nH]c3ncc(-c4ccccc4)cc23)cc1C1CCCC1` the value was 95.6 (inactive) and 106 (inactive).

For the compound `COc1ccc2nc(S(=O)Cc3ncc(C)c(OC)c3C)[nH]c2c1` (centres undefined) [Omeprazole], the H1.0 immunofluorescence intensity was 95.5 (inactive).

As to `O=C(NCCO)c1cccc(-c2cc(Nc3ccc(OC(F)(F)F)cc3)ncn2)c1`, the H1.0 immunofluorescence intensity was 110 (inactive). The same measure for `CC(C)c1cc(/C=C(\C#N)C(=O)NCCCc2ccccc2)cc(C(C)C)c1O`: 97.9 (inactive); for `N[C@H](CO)C(=O)O` [D-Serine]: 87.2 (inactive).

As to `CC(=O)c1ccc2c(c1)[C@H](NC(=O)c1ccc(F)c(Cl)c1)[C@H](O)C(C)(C)O2`, the H1.0 immunofluorescence intensity was 104 (inactive).

For the compound `CC(=O)O.NC(N)=NN=Cc1c(Cl)cccc1Cl` [Guanabenz acetate], the H1.0 immunofluorescence intensity is 106 (inactive).

For `CCCCS(=N)(=O)CCC(N)C(=O)O` (centres undefined) [Buthionine sulfoximine], the H1.0 immunofluorescence intensity is 89.1 (inactive).

For the compound `O=C(/C=C/c1cccnc1)NCCCCC1CCN(C(=O)c2ccccc2)CC1`, the H1.0 immunofluorescence intensity is 98.9 (inactive). For `CC(N)=O` [Acetamide] the value was 111 (inactive); for `O=C1OC(CN2CCOCC2)CN1/N=C/c1ccc([N+](=O)[O-])o1` (centres undefined), 96.7 (inactive). `N[C@@H](COP(=O)(O)O)C(=O)O` [O-Phospho-L-serine]: the H1.0 immunofluorescence intensity is 94.9 (inactive). For `CNC1C(O)C(NC)C2OC3(O)C(=O)CC(C)OC3OC2C1O.Cl.Cl` (centres undefined) [Spectinomycin.2HCl] the value was 94.4 (inactive); for `CS(=O)(=O)O.Cc1ccc(NC(=O)c2ccc(CN3CCN(C)CC3)cc2)cc1Nc1nccc(-c2cccnc2)n1` [Imatinib], 107 (inactive). For `CCCOc1ccc2nc(NC(=O)OC)[nH]c2c1` [Oxibendazole] the value was 157 (active); for `CN1C(C)(C)CCCC1(C)C.O=C(O)C(O)C(O)C(=O)O` [Pempidine tartrate], 99.5 (inactive); for `CC(C)(C)NCC(O)COc1nsnc1N1CCOCC1.O=C(O)C=CC(=O)O` [(S)-Timolol maleate], 87.4 (inactive). The same measure for `COc1cc2ncc(-c3ccccc3)nc2cc1OC` [Tyrphostin AG 1296]: 97.3 (inactive).
